Results published in ChEMBL document CHEMBL4513216, “Probing the Open Global Health Chemical Diversity Library for Multistage-Active Starting Points for Next-Generation Antimalarials” (ACS Infect Dis, 2020).
The whole screen tested about 68,000 compounds, of which about 2,700 (4%) showed an effect of 50% or more. Only a selection was taken, and strong results are over-represented in it overall.

What follows are compounds tested on Plasmodium berghei (assay: Screen against P. berghei liver stage (PbLuc), transformed with Luciferase, at 2uM). Settings: tested at 2 uM.
Format: functional, HepG2

Row | Structure (SMILES) | INHIBITION [%]
1 | CCc1nc(CN2CCCN(C(=O)c3occc3C)CC2)cs1 | 21.52
2 | COc1cccc(-n2nnc(C(=O)N3CCC(C(N)=O)CC3)c2C)c1 | 56.78
3 | COc1cc2c(cc1CN1CCc3sccc3C1C)OCCO2 (configuration not stated) | 18.06
4 | Cc1nc(N2CCCC2)nc2c1CCN(C(=O)CC1CC1)CC2 | -24.79
5 | CC(C)Oc1cccc(C(O)CNC(=O)CCc2ccncc2)c1 (configuration not stated) | -32.28
6 | c1cnnc(N2CCCC2CNCc2cccs2)c1 (configuration not stated) | 23.86
7 | CC(C)CC(CNC(=O)NCc1cc[nH]n1)N1CCOCC1 (configuration not stated) | 40.29
8 | CCn1ccnc1CN1CCN(c2nccc(OC)n2)CC1C (configuration not stated) | 72.05
9 | Cc1nc2cc(O)nn2c(C)c1CCC(=O)NCCCC(C)C | 37.68
10 | CC(C)c1nc(CN(C)C(=O)c2ccc(CN3CCCCC3)cc2)cs1 | 0.31
11 | Cc1ccc(CN2CC[C@H]3[C@H]2CCN3S(C)(=O)=O)s1 | -25.95
12 | CCn1ccnc1CN1CCCN(C(=O)c2cc(C)nn2CC)CC1 | 11.09
13 | CCn1ccc2ccnc(CC3CN(C(=O)Cn4ccnc4C)C3)c21 | 2.78
14 | CCn1ncc(CN2CCc3nc(-c4cccnc4)nc(O)c3C2)c1C | 21.14
15 | COc1cc(C(=O)O)ccc1OCC(=O)NCCc1ccccc1 | 10.1
16 | FC1(F)CCN(Cc2cccnc2)CC12CCN(c1ccccc1)C2 (configuration not stated) | 31.41
17 | Cc1ccccc1-c1cncc(C2CCN(Cc3cnn(C)c3)CC2)n1 | 18.22
18 | CS(=O)(=O)N1CCCCC12CCCN(Cc1nccs1)C2 (configuration not stated) | -14.74
19 | CCCOCC(=O)NS(=O)(=O)c1ccc2c(c1)OCCCO2 | -16.42
20 | CNC(=O)c1csc(-c2cccnc2)n1 | 30.63
21 | Cc1ccc(S(=O)(=O)N2CC[C@@H]3C[C@H](NC(=O)c4ccncc4)[C@@H]32)cc1 | 20.51
22 | c1cn(Cc2nnc(C3CCN(C4CCOCC4)CC3)n2C2CC2)cn1 | 24.88

Row | Structure (SMILES) | INHIBITION [%]
23 | Cc1ccc(F)c(NS(=O)(=O)c2cc3c(c(C(=O)O)c2)OCCO3)c1 | -45.83
24 | CN(C)c1cc(CNCc2cccc3c2OCCO3)ccn1 | -15.64
25 | Cc1ccc([C@@H]2CN(C(=O)c3ccsc3)C[C@H]2NC(=O)C2CC2)cc1 | 50.57
26 | CCOC(=O)c1n[nH]cc1CN1CCCC(N(C)Cc2ccccc2)C1 (configuration not stated) | 52.3
27 | NC(=O)N1CC[C@@H]2O[C@@H](COCC(=O)N3CCCC3)CC[C@@H]21 | 35.98
28 | CCN(CC)S(=O)(=O)N(CC)Cc1ccc2c(c1)OCCO2 | -3.05
29 | CCN1CCC(CC(=O)NCCc2nc(C)cc(C)n2)CC1 | 3.4
30 | Cc1cc(N2CCC(O)(CN(C)C(=O)CCCN)C2)c2cnccc2n1 (configuration not stated) | -14.93
31 | Cc1cc(C(=O)N2CCc3nc(C4CCCN4)ncc3C2)cs1 (configuration not stated) | 40.31
32 | COCCN1CCc2ncnc(-c3ccccc3)c2CC1 | 39.44
33 | CC(C)NC1CCc2c(ccc(=O)n2CCN2CCOCC2)C1 (configuration not stated) | -21.78
34 | CCCN1CCC(c2nc3ccc(-c4ccccc4)cn3n2)CC1 | 13.16
35 | Cn1c(=O)c2c(n3ncnc13)NC(=O)CC2c1cccc(F)c1 (configuration not stated) | 5.31
36 | Cc1occc1CNC(=O)C1(C)CCCN1C(=O)c1ccccc1 (configuration not stated) | 22.34
37 | COCCCNC(=O)CN(C)C1CCCN(c2cccnn2)C1 (configuration not stated) | 64.16
38 | COCCN(C)C(=O)Cn1cccc(OC)c1=O | -14.84
39 | Cc1cc(N2CCOC(C(F)(F)F)C2)nc(-c2ccccc2O)n1 (configuration not stated) | -43.28
40 | CCn1ncc2[nH]c(-c3cc4c(cc3OC)OCO4)nc21 | 27.42
41 | Cc1ccc(CN2C[C@H]3CN(Cc4ccccc4Cl)CCN3C2=O)cc1 | 40.83
42 | Cc1nn(C)c(N(C)C)c1CNCc1cccc(CN(C)C(C)C)c1 | 44.39
43 | Cc1ccc(C(=O)N2CCC3(CC2)CCN(CCN(C)C)C3=O)cn1 | 39.92
44 | c1ccc(C2CCCN2Cc2nnnn2C2CC2)cc1 (configuration not stated) | 7.74

Row | Structure (SMILES) | INHIBITION [%]
45 | Cc1cc(C)cc(NC(=O)N(CCC#N)CCCN(C)C)c1 | 53.81
46 | COCCO[C@H]1CCN(C(=O)c2cnoc2C)[C@H]1Cc1cnn(C)c1 | 63.06
47 | COc1cccn(CC(=O)N2CCCC3(CCCCC3)C2)c1=O | 26.14
48 | Nc1nccnc1C1CN(C(=O)c2cnc(C3CC3)nc2)CCO1 (configuration not stated) | 39.9
49 | Cc1cc(N2CCN(Cc3ccsc3)C(CCO)C2)nc(N)n1 (configuration not stated) | 34
50 | Fc1cccc(NCc2ncc[nH]2)c1 | 51.08
51 | COCCN1CCCC(O)(CN2CCN(c3cc(C)ccn3)CC2)C1=O (configuration not stated) | 17.6
52 | CO[C@@H]1CCC[C@@H](NC(=O)CCCn2cncn2)[C@H]1O | -32.51
53 | COc1ccccc1CNC(C)c1ccc(-n2ccnc2)cc1 (configuration not stated) | 18.85
54 | Brc1cnc(NCCCOCC2CCOC2)nc1 (configuration not stated) | 20.3
55 | Cn1nc(-c2ccccc2)cc1[C@H]1CN2CC[C@H]1C[C@@H]2CNS(C)(=O)=O | 62.25
56 | Cc1cc(-c2nc(-c3ccccn3)nn2C2CCN(C)CC2)nc(C)n1 | 14.19
57 | CNc1nc(C(=O)N2CCCn3nc(C(=O)N4CCCC4)cc3C2)cs1 | -38.39
58 | COc1ccc(CNC(=O)NC2CCC(O)CC2)c(C(F)(F)F)c1 (configuration not stated) | 24.83
59 | CCn1c(Nc2ccccc2OC)nc2c(C)nn(C)c2c1=O | -18.88
60 | Cc1nc(O)cc([C@@H]2CN(C(=O)C3CC3)C[C@H]2c2ccccc2F)n1 | -7.22
61 | CCn1cnnc1CNC(=O)N1CCC(O)CC1 | -0.05
62 | CC(=O)N1CCO[C@@H]2CN(C(=O)NCc3ccccc3)CC[C@@H]2C1 | 11.79
63 | CC(C)c1nc(C2CCCN(C(=O)c3cccc4c3OCO4)C2)no1 (configuration not stated) | 17.59
64 | CCOC(C)c1nccn1Cc1noc(CC)n1 (configuration not stated) | -12.93
65 | FC(F)(F)c1ccc2nc([C@H]3CCN(C4CCOCC4)C3)[nH]c2c1 | 54.16
66 | CN(C)c1nccc(-c2c[nH][nH]c2=O)n1 | 3.97

Row | Structure (SMILES) | INHIBITION [%]
67 | Cc1nc(Nc2ncc(C)s2)cc(C2CCCN2)n1 (configuration not stated) | -30.88
68 | CNC(=O)c1cccc(C2CNCCN2C(=O)c2ccn(C)n2)c1 (configuration not stated) | 24.56
69 | CCc1csc(C2CCCN(C(=O)c3c[nH]c(C)n3)C2)n1 (configuration not stated) | 33.91
70 | CC(=O)N1CCC(CCNC(C)Cc2ccc(F)cc2)CC1 (configuration not stated) | 63.1
71 | C1CCC(NCC2(N3CCOCC3)CCSC2)C1 (configuration not stated) | -20.95
72 | CCc1noc(C)c1C(=O)N1CCCN(Cc2cscn2)CC1 | -2.47
73 | COCC1Cn2nnc(-c3cnn(C)c3)c2CN1Cc1ccc(C)o1 (configuration not stated) | 56.76
74 | COCc1nc(CNc2cc(C)on2)cs1 | -65.51
75 | CN(C)Cc1nnc(C2CCCN(c3ncccc3F)C2)n1C (configuration not stated) | 6.39
76 | COCCN1CCC2(CC1)CC(N1CCOCC1)c1cc(C)ccc12 (configuration not stated) | -6.8
77 | COc1cccc(Cn2cc(C3=CCN(CCO)CC3)cn2)c1 | 13.24
78 | CCC(C)N(Cc1ccsc1)C(=O)c1ccc(CO)cc1 (configuration not stated) | 52.98
79 | CNC(=O)c1csc(-c2ccoc2)n1 | 52.3
80 | NCc1cccc(-c2cccnc2C(=O)NCCN2CCCC2)c1 | 1.07
81 | CS(=O)(=O)NCc1cc(=O)n2c(n1)CN(CC1CC1)CCC2 | 33.12
82 | CC(C)CN(C)Cc1c[nH]nc1-c1ccc(F)cc1F | -22.69
83 | CCCOc1ccc(CC2=NC(C)(CO)CO2)cc1 (configuration not stated) | -27.61
84 | CCc1cnc(CN(C(C)=O)C2CCN(CCc3cnn(C)c3)C2)o1 (configuration not stated) | 1.61
85 | CCCN1CCN(C(=O)c2cccc(C)n2)[C@H]2CS(=O)(=O)C[C@H]21 | 6.84
86 | CCc1ccc(C(=O)O)cc1S(=O)(=O)N(C)c1cccc(C)c1 | -2.2
87 | CC[C@@H]1N(Cc2ccc(F)cc2)CCC[C@]12CCC(=O)N2CCOC | 1.78
88 | Cc1cc(C)c(CNC(=O)N(C)Cc2cccc(F)c2)c(=O)[nH]1 | -9.17

Row | Structure (SMILES) | INHIBITION [%]
89 | COc1ccnc(N2CCN(C(=O)Cc3ccsc3)CC2)n1 | 25.61
90 | CCCOc1ccccc1CN[C@@H]1CCC[C@H]1Cc1cc(C)no1 | 3.28
91 | Cn1cnc2c1CCN(CCCOc1ccc(S(C)(=O)=O)cc1)C2 | 72.05
92 | OCc1ccc(CNc2ccccc2CN2CCC(O)CC2)o1 | 5.02
93 | COc1ccc(Cl)cc1CN(C)CC(=O)Nc1ccnn1C(C)C1CC1 (configuration not stated) | -13.72
94 | Cc1ccc(Cn2cc(C)c(N)n2)cc1 | -20.05
95 | Cc1cnn(CCC(=O)N2CCN(C(=O)C(C)C)[C@@H]3CS(=O)(=O)C[C@@H]32)c1 | 34.52
96 | O=C(c1ccc(-n2cnnc2)cc1Cl)N1CCCC2(CCNC2)C1 (configuration not stated) | 57.75
97 | CCNc1nc2c(s1)C(=O)CN(C(=O)NCc1ccccc1)C2 | 52.01
98 | Cc1nn(-c2ccccc2)cc1C(=O)N1CCCN2CCCC2C1 (configuration not stated) | 20.11
99 | Cc1cc(NC(=O)CN2CCc3cnc(C)nc3C2)on1 | 42.11
100 | O=C(NC1CC1)c1cc(NC(=O)N2CCCC2)ccc1Cl | 31.51
101 | Cc1ncc(C(=O)NC2CCN(CCOc3ccc(Br)cc3)CC2)s1 | 60.13
102 | Cc1cnn(CC2CN(Cc3nc4ccccc4s3)CCO2)c1 (configuration not stated) | 53.98
103 | COCCN1CC2(CCCN(C(=O)NCc3ccccc3)C2)CCC1=O (configuration not stated) | 13.53
104 | O=C(Nc1ccc(F)cc1F)N(CCC(F)(F)F)C[C@H](O)CO | 66.83
105 | COCCN1CCN(Cc2noc(C3CC3)n2)CC1C (configuration not stated) | 53.03
106 | COc1ccc(C2CC(=O)Nc3c2nc2n3CCCC2)cc1O (configuration not stated) | 24.29
107 | Nc1ncccc1C(=O)NCc1ccc(Br)cc1 | 49.69
